In PubChem BioAssay (Tox21):
Results filed as inconclusive are left out. The source made the active and inactive calls. Unless noted, the call rests on the fitted dose curve; in most records, active means well fitted curve in the direction sought with a large enough effect in the repeat runs; inconclusive means weak or mixed curves; inactive means no such curve, though single readings can be large; an effect the other way counts as inactive or inconclusive.

Legend:
[1] = qHTS assay to identify small molecule agonists of H2AX (AID 1224845; active means well fitted activation curve with a large enough effect in the signal ratio in the repeat runs, not every such curve was filed as active; the % refers to the signal ratio)
Procedure, shortened: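 Wild-type CHO-K1 cells, plated overnight, exposed 3hr at 37C to 15 concentrations (0.76% DMSO final). Lysed, then HTRF anti-pH2AX (S139) cryptate and anti-H2AX-d2 antibodies, 24 hr room temperature; 665/620 nm emission read.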

[2] = qHTS assay to identify small molecule agonists of the hypoxia (HIF-1) signaling pathway (AID 1224846; active means well fitted activation curve with a large enough effect in the signal ratio in the repeat runs, not every such curve was filed as active; the % refers to the signal ratio)
Procedure, shortened: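 Compounds added to ME-180 cells carrying hypoxia-response-element beta-lactamase reporter (0.5% dialyzed FBS, 5 h preplating), 17 h at 37C; agonist activity detected by CCF4-AM B/G FRET read-out.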

[3] = qHTS assay to identify small molecule agonists of H2AX - cell viability counter screen (AID 1224847; calls by dose curve; further: nearly all actives have a fitted effect of over 30% in size; further: potency means the concentration at half of the fitted maximal effect; on activity change, negative = cytotoxicity: top concentration of the series differs between compounds)
Procedure, shortened: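 After overnight plating of 1000 CHO-K1 cells per well, a 15-concentration compound series was applied for 3 hr at 37C. Luminescence from CellTiter-Glo, read following 30 min at room temperature, reflected cell viability.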

[4] = qHTS assay to identify small molecule antagonists of the estrogen related receptor (ERR) signaling pathway from Tox21 library (AID 1224848); further: nearly all actives have a fitted effect of over 50% in size
Procedure, shortened: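 Compounds dissolved in DMSO are pin-transferred onto ERR reporter cells (2,000 per well) that have settled for 6 h at 37 C. Plates then incubate 18 h at 37 C before ONE-Glo luciferase reagent and a luminescence read 30 min later.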

[5] = qHTS assay to identify small molecule agonists of the estrogen related receptor (ERR) signaling pathway from Tox21 library (AID 1224849; calls by dose curve; further: nearly all actives have a fitted effect of over 15% in size); conditions: ERR reporter cell line, ONE-Glo luciferase, 18 h; at 92.4 µM (top of the series) unless noted
Procedure, shortened: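 Luminescent agonist read-out (One-Glo, 30-minute room-temperature incubation) following 18-hour compound treatment at 37 C of the ERR cell line, which had been plated 6 hours before dosing.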

[6] = qHTS RealTime-Glo MT Cell Viability Assay in HepG2 cells - 24 hour (AID 1224867); further: nearly all actives have a fitted effect of over 50% in size
Procedure, shortened: (§1)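 Luminescence read-out: viable HepG2 cells reduce a prosubstrate to a NanoLuc substrate, giving a signal proportional to live cell number. Reads taken at 0, 8, 16, 24, 32 and 40 h of compound exposure at 37 C.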

[7] = qHTS RealTime-Glo MT Cell Viability Assay in HEK293 cells - 32 hour (AID 1224868); further: top concentration of the series differs between compounds; nearly all actives have a fitted effect of over 50% in size
Procedure, shortened: (§2)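 Nonlytic real-time viability readout: viable cells convert prosubstrate to NanoLuc substrate, giving luminescence proportional to live cell number. HEK293, 600 cells/well, compound added after 5 h, continuous culture at 37 C.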

[8] = A CellTox Green Cytotoxicity Assay to monitor cytotoxicity in HEK293 cells - 0 hour (AID 1224869); further: nearly all actives have a fitted effect of over 50% in size
Procedure, shortened: (§3)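 Fluorescence from a DNA-binding dye excluded by viable cells was measured repeatedly in the same HEK293 wells (600 cells/well) during continuous compound exposure at 37 C. Each assay gives one read point: 0, 8, 16, 24, 32 or 40 h.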

[9] = A CellTox Green Cytotoxicity Assay to monitor cytotoxicity in HEK293 cells - 40 hour (AID 1224871); further: nearly all actives have a fitted effect of over 45% in size; further: potency means the concentration at half of the fitted maximal effect
Procedure, shortened: as §3

[10] = qHTS RealTime-Glo MT Cell Viability Assay in HEK293 cells - 16 hour (AID 1224872)
Procedure, shortened: as §2

[11] = qHTS RealTime-Glo MT Cell Viability Assay in HepG2 cells - 8 hour (AID 1224873); further: nearly all actives have a fitted effect of over 55% in size
Procedure, shortened: (§4)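 HepG2 cells (600/well) mixed with RealTime-Glo MT reagent, settled 5 h at 37 C/5% CO2 before compound addition. Nonlytic NanoLuc luminescence from viable-cell prosubstrate reduction read repeatedly during 40 h treatment at 37 C.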

[12] = A CellTox Green Cytotoxicity Assay to monitor cytotoxicity in HEK293 cells - 24 hour (AID 1224875); further: nearly all actives have a fitted effect of over 45% in size; further: potency means the concentration at half of the fitted maximal effect
Procedure, shortened: as §3

[13] = A CellTox Green Cytotoxicity Assay to monitor cytotoxicity in HepG2 cells - 16 hour (AID 1224876); further: nearly all actives have a fitted effect of over 45% in size; further: potency means the concentration at half of the fitted maximal effect
Procedure, shortened: (§5)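 Real-time cytotoxicity: fluorescence of a cell-impermeant cyanine dye binding DNA of dead HepG2 cells, measured repeatedly (0–40 h) during compound exposure at 37 C. Cells seeded 600/well with reagent, dosed after 5 h.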

[14] = qHTS RealTime-Glo MT Cell Viability Assay in HepG2 cells - 32 hour (AID 1224877); further: nearly all actives have a fitted effect of over 55% in size
Procedure, shortened: as §1

[15] = A CellTox Green Cytotoxicity Assay to monitor cytotoxicity in HepG2 cells - 24 hour (AID 1224878); further: nearly all actives have a fitted effect of over 45% in size; further: potency means the concentration at half of the fitted maximal effect
Procedure, shortened: as §5

[16] = A CellTox Green Cytotoxicity Assay to monitor cytotoxicity in HepG2 cells - 40 hour (AID 1224879); further: nearly all actives have a fitted effect of over 40% in size; further: potency means the concentration at half of the fitted maximal effect
Procedure, shortened: as §5

[17] = qHTS RealTime-Glo MT Cell Viability Assay in HEK293 cells - 0 hour (AID 1224880)
Procedure, shortened: (§6)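 Luminescence, which tracks viable cell number through reduction of the prosubstrate to a NanoLuc substrate, was read over continuous 37 C culture. Cells (600/well) were premixed with reagent and rested 5 h before 23 nL of compound in DMSO was pinned.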

[18] = A CellTox Green Cytotoxicity Assay to monitor cytotoxicity in HEK293 cells - 32 hour (AID 1224881); further: nearly all actives have a fitted effect of over 40% in size; further: potency means the concentration at half of the fitted maximal effect
Procedure, shortened: as §3

[19] = qHTS RealTime-Glo MT Cell Viability Assay in HepG2 cells - 40 hour (AID 1224870); further: nearly all actives have a fitted effect of over 50% in size
Procedure, shortened: as §4

[20] = qHTS RealTime-Glo MT Cell Viability Assay in HEK293 cells - 40 hour (AID 1224874); conditions: RealTime-Glo luminescence; max response: active compounds read low; further: nearly all actives have a fitted effect of over 50% in size
Procedure, shortened: as §6
On the % scale 0 is the no-effect control and ±100 the full control effect.

CCN1CCN(c2cc(-c3ccc(F)cc3)c3c(n2)CCCCCC3)CC1
inactive: activation (H2AX phosphorylation) [1] 3.44% [at 31.6 µM] | activation [2] 1.71% [at 15.8 µM] | activity change, negative = cytotoxicity [3] -6.38% [at 31.6 µM] | activity, negative = inhibition [4] -10.2% [at 19 µM] | activity change, positive = activation [5] -5.69% [at 19 µM] | activity change, negative = cytotoxicity [6] -8.27% [at 15.8 µM] | activity change, negative = cytotoxic [7] -11.6% [at 15.8 µM] | cytotoxicity [8] -14.4% [at 15.8 µM] | cytotoxicity increase [9] 9.69% [at 15.8 µM] | activity change, negative = cytotoxicity [10] 2.72% [at 15.8 µM] | viability change, negative = cytotoxic [11] 1.26% [at 15.8 µM] | activity change [12] 2.45% [at 15.8 µM, active compounds read high] | cytotoxicity increase [13] 12.3% [at 15.8 µM] | activity change, negative = cytotoxic [14] -10.2% [at 15.8 µM] | cytotoxicity [15] 24% [at 15.8 µM] | activity change, negative = cytotoxicity [17] 9.2% [at 15.8 µM] | cytotoxicity increase [18] 10% [at 15.8 µM]
active: Potency [16] 11.7 µM

CCCCCCCCCCCCCCCC
inactive: Potency [1] | outcome [2] | Potency [3] | Potency [4] | activity change, positive = activation [5] 3.33% | Potency [6] | Potency [8] | Potency [19] | Potency [9] | Potency [10] | Potency [11] | max response [20] 15.7% | Potency [12] | Potency [13] | Potency [14] | Potency [15] | Potency [16] | Potency [17]

NCCCC(O)(P(=O)(O)O)P(=O)(O)O
inactive: Potency [1] | outcome [2] | Potency [3] | Potency [6] | Potency [7] | Potency [8] | Potency [19] | Potency [9] | Potency [10] | Potency [11] | max response [20] 12.2% | Potency [12] | Potency [14] | Potency [15] | Potency [16] | Potency [17] | Potency [18]

CCc1ccc(C)nc1
inactive: Potency [1] | outcome [2] | Potency [3] | Potency [6] | Potency [8] | Potency [19] | Potency [9] | Potency [10] | Potency [11] | max response [20] -9.25% | Potency [12] | Potency [13] | Potency [14] | Potency [15] | Potency [16] | Potency [17] | Potency [18]

CCc1ccc(O)c(C(C)(C)C)c1
active: Potency [3] 101 µM | Potency [9] 38.9 µM | Potency [12] 43.6 µM | Potency [13] 43.6 µM | Potency [15] 38.9 µM | Potency [16] 38.9 µM | Potency [18] 38.9 µM
inactive: Potency [1] | outcome [2] | Potency [6] | Potency [7] | Potency [8] | Potency [19] | Potency [10] | Potency [14] | Potency [17]

CC1CNCC(C)O1 (stereo not drawn)
inactive: Potency [1] | outcome [2] | Potency [3] | Potency [6] | Potency [7] | Potency [8] | Potency [19] | Potency [9] | Potency [10] | max response [20] 11.7% | Potency [13] | Potency [14] | Potency [15] | Potency [17] | Potency [18]

CCCC(C)CCC(C)=O (stereo not drawn)
inactive: Potency [1] | outcome [2] | Potency [3] | Potency [6] | Potency [7] | Potency [8] | Potency [19] | Potency [9] | Potency [10] | max response [20] 12.6% | Potency [12] | Potency [13] | Potency [14] | Potency [15] | Potency [16] | Potency [17] | Potency [18]

O=C=NCc1cccc(CN=C=O)c1
inactive: activation (H2AX phosphorylation) [1] -2.62% [at 31.6 µM] | activation [2] -0.762% [at 15.8 µM] | activity change, negative = cytotoxicity [3] 1.36% [at 31.6 µM] | activity change, negative = cytotoxicity [6] 1.03% [at 15.8 µM] | activity change, negative = cytotoxic [7] 6.09% [at 15.8 µM] | cytotoxicity [8] -8.38% [at 15.8 µM] | activity change, negative = cytotoxic [19] 0.58% [at 15.8 µM] | cytotoxicity increase [9] -14.1% [at 15.8 µM] | activity change, negative = cytotoxicity [10] 2.12% [at 15.8 µM] | activity change [12] -11.7% [at 15.8 µM, active compounds read high] | cytotoxicity increase [13] 2.28% [at 15.8 µM] | activity change, negative = cytotoxic [14] 0.5% [at 15.8 µM] | cytotoxicity [15] 0.14% [at 15.8 µM] | cytotoxicity increase [16] -0.536% [at 15.8 µM] | activity change, negative = cytotoxicity [17] 5.7% [at 15.8 µM] | cytotoxicity increase [18] -11.9% [at 15.8 µM]

CC(=O)c1ccccc1N
inactive: Potency [1] | outcome [2] | Potency [3] | Potency [6] | Potency [8] | Potency [19] | Potency [9] | Potency [11] | Potency [12] | Potency [13] | Potency [14] | Potency [15] | Potency [16] | Potency [17] | Potency [18]

OCCN1CN(CCO)CN(CCO)C1
inactive: Potency [1] | outcome [2] | Potency [3] | Potency [6] | Potency [7] | Potency [8] | Potency [9] | Potency [11] | Potency [13] | Potency [14] | Potency [15] | Potency [16] | Potency [18]

CC(C)=C1CC[C@@H](C)CC1=O
inactive: Potency [1] | outcome [2] | Potency [3] | Potency [6] | Potency [7] | Potency [8] | Potency [19] | Potency [9] | Potency [10] | max response [20] 0.14% | Potency [12] | Potency [13] | Potency [14] | Potency [15] | Potency [16] | Potency [17]

CC(C)(C)C1=CC(=O)C=C(C(C)(C)C)C1=O
inactive: Potency [1] | outcome [2] | Potency [3] | Potency [6] | Potency [8] | Potency [19] | Potency [10] | Potency [11] | max response [20] 11.2% | Potency [13] | Potency [14] | Potency [15] | Potency [16] | Potency [17]

C=CC(C)C#N (stereo not drawn)
inactive: Potency [1] | outcome [2] | Potency [3] | Potency [6] | Potency [7] | Potency [8] | Potency [19] | Potency [9] | Potency [10] | Potency [11] | Potency [13] | Potency [14] | Potency [15] | Potency [16] | Potency [17] | Potency [18]

O=C(O)c1cccc(Cl)n1
inactive: Potency [1] | outcome [2] | Potency [3] | Potency [6] | Potency [7] | Potency [10] | Potency [11] | max response [20] 7.12% | Potency [13] | Potency [14] | Potency [15] | Potency [17]

O=Cc1ccc(F)cc1
inactive: Potency [1] | outcome [2] | Potency [3] | Potency [6] | Potency [7] | Potency [8] | Potency [19] | Potency [9] | Potency [10] | max response [20] 3.4% | Potency [12] | Potency [13] | Potency [14] | Potency [15] | Potency [16] | Potency [17] | Potency [18]

CCOCN(C(=O)CS(=O)(=O)O)c1c(C)cccc1CC
inactive: Potency [1] | outcome [2] | Potency [3] | Potency [6] | Potency [7] | Potency [8] | Potency [9] | Potency [10] | Potency [11] | max response [20] 8.02% | Potency [12] | Potency [13] | Potency [14] | Potency [15] | Potency [17] | Potency [18]
